# Screen size: about 420,000 compounds; about 64,000 (15%) were called active. Inconclusive results (about 27%) are left out. Calls come from the whole dose curve; as a rule, active = well fitted inhibition curve with a large enough effect; inconclusive = small, poorly fitted or top-dose-only effect; inactive = flat fitted curve, though single readings scatter. Not all results are given here. Entries that show only a call come without a potency.
# Test: qHTS for Inhibitors of human tyrosyl-DNA phosphodiesterase 1 (TDP1): qHTS in cells in absence of CPT; note: nearly all actives have a fitted effect of over 55% in size
# Conditions: DT40 Tdp1-/- hTDP1 cells, no CPT, ATP luminescence, 48 h; activity change, negative = growth inhibition: at 46.2 µM (top of the series)
# Method in brief: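 Stably hTDP1-transfected Tdp1-null chicken DT40 cells were treated with library compounds minus camptothecin and grown for at least 48 hr at 37 °C, after which cellular ATP was quantified by luminescence.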
# Potency is the fitted concentration of half-maximal effect.
row,SMILES,Potency
1,CCNC(=S)Nc1ccc(OC(F)(F)F)cc1,inactive
2,CCc1nc2c(OCc3ccc(C(F)(F)F)cc3)cccn2c1N(C)C(=O)CC(C)C,20.6 µM (active)
3,COc1ccc(/C=C2\SC(=S)N(CCC(=O)N3CCOCC3)C2=O)cc1OC,inactive
4,FC(F)Oc1ccccc1NC(=S)Nc1cccc(Cl)c1Cl,inactive
5,Cn1c(C(=O)NCCN2CCc3ccccc3C2)cc2c(=O)[nH]c3ccccc3c21,16.4 µM (active)
6,COc1cccc(CNn2cn[nH]c2=S)c1OCc1ccccc1,inactive
7,CC1(C(=O)NS(=O)(=O)c2cccc(F)c2)CCN1C(=O)Cc1cc(F)ccc1F (stereo not given),inactive
8,CCn1c(C(C)NC(=O)c2ccc(C)cc2)n[nH]c1=S (stereo not given),inactive
9,COc1ccc(CNC(=O)C[C@H]2C[C@H](C(=O)N3CCOCC3)[C@@]3(CCC4CCCC4)c4[nH]c5ccc(Cl)cc5c4CCN3C2=O)cc1OC,18.4 µM (active)
10,COc1cccc(-n2c(=O)c3c(C)c(C(=O)N(C)C)sc3n(CC(=O)NCCc3ccc(OC)c(OC)c3)c2=O)c1,inactive
11,Cc1ccnc(NS(=O)(=O)c2ccc(NC(=O)c3ccc(S(=O)(=O)N(C)C)cc3)cc2)n1,inactive
12,Cc1cc(/C=C2/SC(=O)N(CC(=O)N3CCCC3)C2=O)c(C)n1C,inactive
13,CCOC(=O)c1cc(NC(=O)c2cccnc2)ccn1,inactive
14,O=C(NCC(=O)N(CC1CCCO1)C(C(=O)NC1CCCCC1)c1ccccc1)c1ccco1 (stereo not given),inactive
15,C=CCc1cccc2cc(C(=O)N3CCN(C(=O)OCC)CC3)c(=O)oc12,inactive
16,O=[N+]([O-])c1cccc(C2=NCCS2)c1,inactive
17,CCOC(=O)c1cnc2c(C)cc(C)cc2c1Nc1ccc(N2CCOCC2)cc1,5.8 µM (active)
18,Cc1ccccc1NC(=O)c1nn(-c2ccc(F)c(F)c2)ccc1=O,inactive
19,CNc1ccc(-c2nc(-c3ccccc3C)no2)cc1[N+](=O)[O-],inactive
20,COc1cc(Cl)c(C)cc1NC(=O)COC(=O)c1cc(SC)ccc1Cl,inactive
21,CCOc1cc(N2CCOCC2)c(OCC)cc1NC(=O)COc1cccc(Cl)c1,2.59 µM (active)
22,CC1CCCC(NC(=O)c2cc(S(=O)(=O)N3CCCCC3)ccc2Cl)C1C (stereo not given),25.9 µM (active)
23,COc1cccc(NC(=S)NCc2ccco2)c1,inactive
24,Cc1nnc(NC(=O)CSc2nc(C3CCCCC3)nc3ccccc23)s1,inactive
25,CCOc1ccc(C2C(C(=O)Nc3ccc(Cl)cc3)=C(C)Nc3nc(C(F)(F)F)nn32)cc1 (stereo not given),14.6 µM (active)

row,SMILES,Potency
1,COc1ccc(Cl)cc1NC(=O)CSc1nc(=O)[nH]c2c1CCCC2,inactive
2,Cc1cccc(OCC(=O)NCCCNC(=O)c2ccccn2)c1,inactive
3,O=C(O)C1C2C=CC(C2)C1C(=O)N1CCN(CCO)CC1 (stereo not given),inactive
4,COc1cc(NC(=O)c2cccnc2SC)cc(OC)c1,inactive
5,O=C(NCc1ccccc1)c1onc(CSc2ccncc2)c1C(=O)NCc1ccccc1,inactive
6,Cc1cccc(C)c1NC(=O)C(c1ccccc1)N1CC(=O)Nc2ccccc21 (stereo not given),inactive
7,COc1cccc(N2CC(NS(=O)(=O)c3cccs3)CC2=O)c1 (stereo not given),inactive
8,Cc1ccc(Cc2nc(-c3cccc(C)c3)no2)cc1,inactive
9,COc1ccccc1C(=O)N(C1=NC(C)CS1)c1ccc(Cl)cc1 (stereo not given),inactive
10,COCC(=O)Nc1ccc(Br)cc1,inactive
11,COCC1CCN(C(=O)CCc2nnc(C3(c4ccc(Cl)cc4)CCC3)o2)C1 (stereo not given),inactive
12,CC(C)C(=O)N1c2ccccc2NC2=C(C(=O)CCC2)C1c1ccc(N(C)C)cc1 (stereo not given),inactive
13,CCOC(=O)c1ccc2[nH]c(C)c(CN3CCN(C)CC3)c(=O)c2c1,inactive
14,CC(CC(=O)Nc1ccc(F)cc1F)S(=O)(=O)c1ccc2c(c1)NC(=O)CO2 (stereo not given),inactive
15,CC(=O)Nc1ccc2nc(NC(=O)CS(=O)(=O)c3ccc(F)cc3)sc2c1,inactive
16,COc1ccc(/C=N/OCc2ccccc2C#N)c(OC)c1,inactive
17,COc1cc(-c2nc(S(=O)(=O)c3ccc(Cl)cc3)c(N(C)C)o2)cc(OC)c1OC,inactive
18,Cc1ccccc1Nc1nnc(C)c(=O)[nH]1,inactive
19,COc1ccc(CCNC(=O)CN2C(=O)CCSc3ccccc32)c(OC)c1,inactive
20,CC1(c2ccc(Cl)cc2Cl)NC(=O)N(CC(=O)Nc2cccnc2Cl)C1=O (stereo not given),inactive
21,CCCCn1c(SCC(=O)N2CCCC2=O)nc2cc(S(N)(=O)=O)ccc21,inactive
22,COc1ccc(/C=C2\SC(=S)N(CCC(=O)Nc3cccc(C(=O)O)c3)C2=O)cc1OC,inactive
23,Cc1oc(-c2ccccc2Cl)[n+]([O-])c1C,23.1 µM (active)
24,CC(C)NC(=O)C(=O)N/N=C/c1ccco1,inactive
25,O=C(Nc1ccccc1)c1ccc2c(c1)OCCCO2,inactive

row,SMILES,Potency
1,CC(=O)c1c(N)n(C)c(=O)n(C)c1=O,inactive
2,COC(=O)c1ccc2c(c1)S(=O)(=O)NC(=NCCCN1CCOCC1)S2,inactive
3,C=CC(C1=CC(=O)C=CC1=O)c1ccc(O)cc1 (stereo not given),1.84 µM (active)
4,O=C(CC(=O)N/N=C\c1ccc(F)cc1)NCCc1ccccc1,inactive
5,COc1cc2[nH]c(=S)n(Cc3ccc(C)o3)c(=O)c2cc1OC,inactive
6,COc1cc(-c2n[nH]c(=S)n2Cc2ccccc2)cc(OC)c1OC,inactive
7,O=C(COC(=O)c1ccccc1)Nc1cccc(S(=O)(=O)N2CCOCC2)c1,inactive
8,COCCN(C(=O)CCC(=O)Nc1nccs1)C(C(=O)NC(C)(C)C)c1ccc(Cl)cc1 (stereo not given),inactive
9,Cc1ccc(S(=O)(=O)CCC(=O)OCc2ccccc2)cc1,inactive
10,CCc1cccc(C)c1Nc1c(-c2ccc(N(C)C)cc2)nc2ncccn12,10.3 µM (active)
11,Cc1ccc(C(=O)NCCSc2c(C)[nH]c3ccccc23)cc1C,25.9 µM (active)
12,CCc1cccc(NC(=O)c2cnc(N3CCOCC3)c3ccccc23)c1,11.6 µM (active)
13,CC(C)(C)NCc1cc(Br)ccc1OC1CCCC1,16.4 µM (active)
14,Cc1nc(N)sc1-c1ccccc1,inactive
15,O=C(Nc1cc(S(=O)(=O)N2CCOCC2)ccc1OCC(F)(F)F)c1ccc(N2CCCC2=O)cc1,inactive
16,Cc1ccc(C(=O)OCc2nc(N)nc(Nc3ccccc3C)n2)cc1,inactive
17,CC1(C)CCc2nc(SCc3ccccc3)c(C#N)cc2C1,inactive
18,C[C@H](NC(=O)c1nc[nH]c1C(=O)NCC(=O)OC(C)(C)C)C(=O)OCc1ccccc1,inactive
19,Cc1ccc(C(=O)NC2CCN(C(=O)N3CCOCC3)CC2)cc1,inactive
20,Cc1ccc(C(=O)NC(=S)Nc2ccc(N3CCOCC3)cc2)cc1,29.1 µM (active)
21,COc1ccc(C(=O)Nc2nonc2-c2ccc(OC)c(OC)c2)cc1Cl,23.1 µM (active)
22,COc1cc(/C=C/C(=O)OCC(=O)NCCCc2ccccc2)ccc1O,inactive
23,Cc1ccc(C)c(S(=O)(=O)c2nnn3c2nc(N2CCOCC2)c2sccc23)c1,23.1 µM (active)
24,COc1ccccc1C(=O)NC(CCSC)C(=O)NNC(=O)c1ccccc1C (stereo not given),inactive
25,N/C(=N\OC(=O)CCn1cccc(C(F)(F)F)c1=O)c1ccc(OC(F)(F)F)cc1,inactive

row,SMILES,Potency
1,Cc1ccc(-c2nc(-c3ccncc3)no2)c(C)c1,inactive
2,O=C(NCc1cccnc1)C(=O)Nc1nc(-c2ccccc2)cs1,inactive
3,COc1cccc2c1OCC1COc3c(c(=O)n(C)c(=O)n3C)C21 (stereo not given),inactive
4,Cc1csc(=O)n1CCC(=O)OCC(=O)Nc1ccc(N2CCOCC2)cc1,inactive
5,COC(=O)c1cccc(C(=O)N2CCC(CCC(=O)NCc3ccc(F)cc3)CC2)c1,inactive
6,O=C(O)/C=C/c1ccc2c(c1)OCCO2,inactive
7,CCn1c(SCC(=O)NC2CC2)nnc1-c1ccccc1OC,inactive
8,CCCc1nnc(NC(=O)CN2C(=O)c3ccccc3S2(=O)=O)s1,inactive
9,CCCC(=O)N1c2ccccc2NC2=C(C(=O)CCC2)C1c1ccc(F)cc1 (stereo not given),inactive
10,O=C(CSc1nc(C2CC2)nc2ccccc12)Nc1cccc(O)c1,inactive
11,COc1ccccc1C(=O)COC(=O)CNS(=O)(=O)c1ccc(NC(C)=O)cc1,inactive
12,CN1CCN(CCCCOc2cccc3ccccc23)CC1,16.4 µM (active)
13,COc1cc(CC(=O)N2CCC(n3nccc3NC(=O)C3CC3)CC2)cc(OC)c1OC,inactive
14,COc1ccc(/C=N/NC(=O)Nc2ccc3nsnc3c2)c(OC)c1,inactive
15,CC(C)(C)c1ccc(C(=O)N2CCN(CCNC(=O)C(=O)Nc3ccc(F)cc3)CC2)cc1,10.3 µM (active)
16,CCC(=O)c1ccc(OCC(O)CN2C(=O)NC(C)(C)C2=O)cc1 (stereo not given),inactive
17,CCC1CN(CCNC(=O)c2cccc(C)n2)Cc2cc(OC)ccc2O1 (stereo not given),inactive
18,O=C(O)C1C2CC2CN1C(=O)c1ccc(Cl)cc1Cl (stereo not given),inactive
19,Oc1ccc(-c2nncn2-c2ccccc2)cc1,inactive
20,COc1ccc(Nc2cc(=O)oc3ccccc23)cc1,4.11 µM (active)
21,COc1cc2nc(C#Cc3nc4cc(OC)c(OC)cc4[nH]3)[nH]c2cc1OC,inactive
22,CC1CN(C(=S)Nc2ccc(S(N)(=O)=O)cc2)CC(C)O1 (stereo not given),inactive
23,CCc1ccc(NC(=O)CSc2nnc(-c3cnccn3)n2Cc2ccco2)cc1,inactive
24,COc1ccc(CN2C(=O)C(CC(=O)NC3CCCCC3)CC(C(=O)N3CCOCC3)=C2C)cc1 (stereo not given),inactive
25,CN1C(=O)/C(=C/c2ccc(C(=O)NC3CCCC3)cc2)Oc2ccccc21,10.3 µM (active)
